From PubChem
Shown are actives, neighbours in structure and some others; about 0.5% of the full set was active somewhere.
Menin-MLL TR inh – displaces Texas Red mutant MLL peptide from human menin. O00255. Menin + Texas Red MLL mutant peptide, fluorescence polarization. Potency, µM (doses to about 61.6 µM), hits mostly inhibitors. actives 0.23% (n = 270,000); active means well fitted inhibition curve with a large enough effect in the polarisation, with a control signal flat, not every such curve was filed as active; inconclusive means small, poorly fitted or top-dose-only effect, or effect the other way, or a change in a side signal; inactive means no such curve, though single readings can be large or run the other way; the % refers to the polarisation
TR SRC2 fluor cs – alters Texas Red total fluorescence, flagging assay interference; TRb/SRC2 Texas Red total fluorescence interference; Potency, µM (titrated, usually from 106 µM); actives 0.29% (n = 280,000); AID 1479; active means well fitted curve in either direction with a large enough effect; inconclusive means small, poorly fitted or top-dose-only effect
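Human TRb ligand-binding domain at 0.6 uM with 20 nM Texas Red SRC2 peptide in Tris buffer containing 1 uM T3 and 5% DMSO, incubated with compound 5 h at ambient temperature. Total fluorescence (555/632 nm) calculated as parallel + 2 × perpendicular.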
MLL CXXC-DNA inh – MLL CXXC-DNA interaction inhibition; Q03164; MLL-CXXC / FITC-HOXA9 DNA fluorescence polarization; Potency, µM (top dose mostly 115 µM), actives largely listed as inhibitors; actives 0.037% (n = 290,000); AID 2662; active means well fitted inhibition curve with a large enough effect in the polarisation, with a control signal flat, not every such curve was filed as active; inconclusive means small, poorly fitted or top-dose-only effect, or effect the other way, or a change in a side signal; inactive means no such curve, though single readings can be large or run the other way; the % refers to the polarisation
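Purified MLL-CXXC (added from a 7 uM solution) was preincubated 5 min at ambient with pinned compounds in 50 mM Tris-HCl pH 7.5, 50 mM NaCl, 1 mM DTT, 0.05% BSA. Fluorescein-labeled HOX-A9 DNA (50 nM solution) followed, 30 min, then polarization read.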
TRb SRC2 PPI – disrupts binding of human TR beta to SRC2. P10828. TRbeta-SRC2 peptide binding, fluorescence polarization; receptor liganded with 1 µM T3. Potency, µM (series often up to 106 µM), usual class: inhibitors. actives 0.065% (n = 280,000); further: nearly all actives have a fitted effect of over 50% in size
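Fluorescence polarization of 20 nM Texas Red SRC2 peptide (20-aa NR interaction domain) bound to 0.6 uM human TRb ligand-binding domain, with 1 uM T3, after 5 hr at ambient temperature; inhibition seen as decreased polarization.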
Menin-MLL FL inh – menin-MLL binding inhibition, fluorescein peptide; FP activity change, % at 61.4 µM; Fluorescence polarization, fluorescein-MLL peptide displacement from menin; 290,000 tested, under 10 active; active means well fitted curve in the direction sought with a large enough effect in the polarisation, not every such curve was filed as active; inconclusive means small, poorly fitted or top-dose-only effect, or effect the other way, or a change in a side signal; inactive means no such curve, though single readings can be large or run the other way; the % refers to the polarisation
RGS12 GoLoco inh-1 – blocks human Gai1 binding to RGS12 GoLoco peptide, red readout | AID 880 | Potency, µM (titrated, usually from 61.6 µM), hits mostly inhibitors | actives 0.44% (n = 230,000) | P63096 | Gai1:RGS12 GoLoco peptide FP, rhodamine, 10 min; active means well fitted inhibition curve with a large enough effect, not every such curve was filed as active; inactive means no such curve, though single readings can be large or run the other way; further: nearly all actives have a fitted effect of over 30% in size
RGS12 GoLoco inh-2 – RGS12 (human) GoLoco motif inhibition, red FP. shares compounds with RGS12 GoLoco inh-1. Gai1/rhodamine-RGS12 GoLoco peptide fluorescence polarization. Potency, µM (top dose mostly 57.1 µM), actives largely listed as inhibitors. actives 50% (n = 110). AID 2390
MLL CXXC Fl – inhibitors of human MLL CXXC domain-DNA interaction. shares compounds with MLL CXXC-DNA inh. actives 70% (n = 200). MLL CXXC-DNA binding, fluorescein FP. AID 624160. Potency, µM (doses to about 345 µM), usual class: inhibitors; further: nearly all actives have a fitted effect of over 80% in size
MLL CXXC TxRed – inhibitors of human MLL CXXC domain-DNA interaction, Texas Red format | shares compounds with MLL CXXC-DNA inh | MLL CXXC-DNA binding, Texas Red fluorescence polarization | Potency, µM (titrated, usually from 345 µM), most hits filed as inhibitors | actives 40% (n = 200) | AID 624161; further: nearly all actives have a fitted effect of over 75% in size
MLL CXXC TRF – disrupts human MLL CXXC domain binding to DNA by HTRF; shares compounds with MLL CXXC-DNA inh; MLL CXXC-DNA binding, HTRF, biochemical; Potency, µM (titrated, usually from 172 µM), usual class: inhibitors; actives 30% (n = 210); further: nearly all actives have a fitted effect of over 80% in size
Numbers stand for hits; . = inactive; ? = inconclusive; / = not tested or not shown; [ ] = remark or other dose. Unless noted, the call rests on the fitted dose curve; in most records, active means well fitted curve in the direction sought with a large enough effect; inconclusive means small, poorly fitted or top-dose-only effect, or another doubt; inactive means no such curve, though single readings can be large; an effect the other way counts as inactive or inconclusive.

SMILES	Menin-MLL TR inh	TR SRC2 fluor cs	MLL CXXC-DNA inh	TRb SRC2 PPI	Menin-MLL FL inh	RGS12 GoLoco inh-1	RGS12 GoLoco inh-2	MLL CXXC TRF	others
CN(C)/[N+]([O-])=N/Oc1cc(O/[N+]([O-])=N/N2CCCC2CO)c([N+](=O)[O-])cc1[N+](=O)[O-] (stereo not drawn)	.	.	/	.	.	/	/	/
COc1ccc(C(C[N+](=O)[O-])C2(c3ccc(OC)c(OC)c3)C(=O)c3ccccc3C2=O)cc1 (stereo not drawn)	.	.	?	.	.	.	/	.	MLL CXXC Fl=.;MLL CXXC TxRed=.
C#CCOc1ccc(/C=C2/C(=O)N(c3cccc(C(=O)O)c3)N=C2C)cc1OC	?	/	45µM	/	.	/	/	97µM	MLL CXXC Fl=45µM;MLL CXXC TxRed=71µM
CCn1c(SCC(=O)N2CCN(c3cccc(Cl)c3)CC2)nc2ccccc2c1=O	.	.	.	.	.	.	.	/
CN(C)c1ncc2nc(-c3ccc(Cl)cc3)c(=O)n(CCC#N)c2n1	.	/	/	/	?	.	/	/
C/C(=N\Nc1nc2ccccc2c(=O)n1O)c1ccco1	.	/	?	/	.	/	/	?	MLL CXXC Fl=?;MLL CXXC TxRed=?
Cc1cc2c(cc1C)[n+](C)cn2CC(O)COCc1ccccc1 (stereo not drawn)	.	.	.	.	.	11µM	22µM	/
O=C(O)c1ccc(COc2ccc(/C=N/NC(=O)c3cccs3)cc2)cc1	.	.	.	.	.	10µM	?	/
CN1CCC(=O)N(C(CSc2ccc(Br)cc2)c2ccccc2)CC1 (stereo not drawn)	.	.	/	.	.	/	/	/
Cc1cc(C)n(CC(O)COCc2ccccc2)n1 (stereo not drawn)	.	.	.	.	.	/	/	/
Cc1nc2nc(-c3cccs3)cn2nc1C	.	.	35µM	.	?	.	/	.	MLL CXXC Fl=126µM;MLL CXXC TxRed=.
O=[N+]([O-])c1cccc(-c2cn3nc(-c4ccccc4)c(-c4ccccc4)nc3n2)c1	/	.	40µM	.	?	.	/	.	MLL CXXC Fl=179µM;MLL CXXC TxRed=.
O=C1C(Cl)=C(NS(=O)(=O)c2ccc([N+](=O)[O-])cc2)C(=O)c2ccccc21	/	.	50µM	.	.	.	/	77µM	MLL CXXC Fl=56µM;MLL CXXC TxRed=100µM
COc1cccc(C(=O)N/N=C/c2ccc(Oc3ccc([N+](=O)[O-])cn3)c(OC)c2)c1	.	.	.	.	.	.	18µM	/
C[n+]1cn(CC(O)COCc2ccccc2)c2ccccc21 (stereo not drawn)	.	.	.	.	.	16µM	14µM	/
Oc1ccc(NCc2ccc(OCc3ccccc3)cc2)cc1	?	.[11.2 µM]	.	.[11.2 µM]	?	/	/	/
CS(=O)(=O)N(Cc1ccccc1)c1ccc(C(=O)Nc2cccc(Cl)c2)cc1	/	.	/	.	/	/	/	/
Cc1ccc(/C=C2/C(=O)c3ccc(C(=O)O)cc3C2=O)o1	?	.	40µM	.	?	.	/	39µM	MLL CXXC Fl=?;MLL CXXC TxRed=?
CCCCCCCCC[n+]1cccc2c3ccccc3ccc21	.	.	.	.	.	.	/	/
Cn1nc(-c2ccccc2)c(N2CCCCC2)cc1=O	.	.	.	.	.	.	/	/
CCCCCCCCCCCCCCCC[n+]1cccc2ccccc21	?	.	?	45µM	.	2.2µM	4.5µM	/
CCOc1cc(CNc2ccc(N3CCCC3)cc2)cc(Cl)c1OC	?	.	.	.	.	.	/	/
COc1ccc(/C=C2/C(=O)ON=C2C)cc1Br	.	/	.	/	.	/	/	/
Cc1[nH]c2ccccc2c1C(=O)CNc1nccs1	.	.	.	.	.	.	6.3µM	/
